# Screening results from PubChem.
# FXIIa mix inh: human factor XIIa inhibitors, primary screen, biochemical, pooled compound mixtures, fluorogenic substrate; purified FXIIa; AID 684, 2007; hit rate 0.2% among 62,000; inhibition, % at 5 µM; Coagulation factor XII (Homo sapiens), P00748
# M1 antag: antagonists of rat M1 muscarinic receptor. CHO-M1 cells, Fluo-4 calcium, ACh EC80 antagonist mode; active compounds read low. B-score at 10 µM. hit rate 3.4% among 64,000;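 active = calcium fluorescence response, raw or row-and-column corrected B-score, differing from the plate sample mean either way at a set confidence level, mostly lower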
# Target sequence (P08482 whole entry, looked up): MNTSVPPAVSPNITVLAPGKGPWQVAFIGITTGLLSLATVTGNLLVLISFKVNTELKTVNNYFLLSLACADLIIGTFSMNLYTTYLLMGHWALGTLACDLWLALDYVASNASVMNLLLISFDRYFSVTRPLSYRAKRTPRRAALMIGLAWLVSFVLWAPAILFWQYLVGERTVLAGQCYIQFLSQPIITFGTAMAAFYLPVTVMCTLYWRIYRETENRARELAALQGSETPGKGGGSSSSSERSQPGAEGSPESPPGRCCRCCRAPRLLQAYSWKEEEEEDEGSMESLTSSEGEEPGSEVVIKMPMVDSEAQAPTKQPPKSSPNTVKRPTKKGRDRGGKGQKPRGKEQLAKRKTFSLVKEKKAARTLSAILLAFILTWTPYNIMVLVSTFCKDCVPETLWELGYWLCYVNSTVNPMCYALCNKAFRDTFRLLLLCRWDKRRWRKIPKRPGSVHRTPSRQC
# M1 ag: M1 muscarinic receptor agonists, primary screen, CHO-M1 cells, Fluo-4 calcium, agonist mode; Fluo-4 calcium fluorescence; active compounds read high; B-score at 10 µM; hit rate 3% among 64,000; AID 626, 2007;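 active = fluorescence rise, raw or as B-score row- and column-corrected plate score, outside the 99.7% band of its plate's samples, either direction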
# FXIa mix inh: FXIa protease inhibitors in compound pools, primary screen, biochemical, 10-compound mixtures | Coagulation factor XI (Homo sapiens), P03951 | purified FXIa, fluorogenic substrate, pooled mixtures | hit rate 0.19% among 62,000 | AID 680, 2007 | inhibition, % at 5 µM;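 also: each value is inhibition by a whole ten-compound pool holding the compound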
# D1 mod: D1 CRE-luciferase signal change, two-sided – cell-based, HEK293 D1, dopamine EC30, D1 allosteric modulator project, primary screen; D(1A) dopamine receptor (Homo sapiens), P21728; dopamine EC30 potentiation; actives deviate in either direction; B-score at 10 µM; hit rate 5.9% among 58,000; AID 641, 2007;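 active = luminescence count or its row- and column-corrected plate score outside the 99.7% band of the plate's sample wells, on either side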
# hDAT+cocaine: changed hDAT dopamine uptake under cocaine IC80, either direction, primary screen, cocaine antagonist project, cell-based, LLC-PK1 hDAT, [14C]-dopamine uptake, MLSMR; Sodium-dependent dopamine transporter (Homo sapiens), Q01959; LLC-PK1 hDAT cells, [14C]-dopamine uptake with cocaine IC80; actives deviate in either direction; B-score at 10 µM; hit rate 1.3% among 110,000;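 active = Z score or B-score, a plate-position-corrected score, falls beyond the plate's 99.7% confidence bounds, in either direction; inactive = both scores lie inside the 99.7% bounds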
# Hits are given with their value; . = inactive; / = no result shown. Compounds with a hit are over-represented: about 7.4% of the library has one in this group of screens. Rule as the data show it, unless noted: active = inhibition above about 20% (passing the limit was not always enough); inactive = the rest.
SMILES,FXIIa mix inh,M1 antag,M1 ag,FXIa mix inh,D1 mod,hDAT+cocaine
O=C(NCc1cccnc1)c1ccc(COc2ccccc2Br)o1,.,.,.,.,.,.
CCn1c(COc2ccc(C)cc2)nnc1SCc1ccc(C#N)cc1,/,/,/,/,/,3
CCc1cc(C(=O)OC)c(N2C(=O)C3C4C=CC(C4)C3C2=O)s1 (stereo not given),52,.,.,.,.,.
Cn1cnnc1Sc1nc2c(c(=O)n(C)c(=O)n2C)n1Cc1ccccc1Cl,.,.,.,.,/,.
Cc1c(C)c2cc(Cl)c(O)c(CN3CCCC(C)C3)c2oc1=O (stereo not given),/,.,.,/,/,.
Cc1nc2ccccc2c2oc(C(=O)NCc3ccccn3)cc12,.,.,.,.,-3.7,.
O=C(Nc1ncc2c(n1)-c1ccccc1CC2)c1ccc(Cl)cc1,/,/,/,/,/,.
COC(=O)c1sc2nc(-c3ccco3)ccc2c1N,.,.,.,.,-3.2,.
COc1ccc2ccc3c(c2c1)N=C[C@]1(O3)N(C)c2ccccc2C1(C)C,/,/,/,/,/,.
CCCCOc1ccc(-c2c(C#N)c(N)nc(SCC(N)=O)c2C#N)cc1,.,.,.,.,.,-2.3
CCN(CC)CCN1C(=O)C(=O)/C(=C(/O)c2c(C)[nH]c(C(=O)OC)c2C)C1c1ccco1 (stereo not given),.,.,.,.,.,.
COc1ccc(Cn2nnnc2C(c2ccc(N(C)C)cc2)N2CCC(C)CC2)cc1 (stereo not given),.,.,.,.,.,2
Cc1nc2sc(C(c3cccs3)N3CCC4(CC3)OCCO4)c(O)n2n1 (stereo not given),/,.,.,/,.,.
Cc1cc(OCC(=O)Nc2ccncc2)ccc1Br,.,.,.,.,-3.3,.
COc1ccc(C2C(C(=O)N3CCCCC3)CCC(=O)N2c2cc(OC)c(OC)c(OC)c2)cc1 (stereo not given),.,.,.,.,.,.
CCCS(=O)(=O)N1CCCC(C(=O)N2CCOCC2)C1 (stereo not given),.,.,.,.,.,.
CC1CCC(C(=O)NC(C(=O)N2CCC(N3CCCCC3)CC2)C(C)C)CC1 (stereo not given),.,.,.,.,.,-2.7
COc1cccc(NC(=O)CN2CCN(c3ccc(F)cc3)CC2)c1,.,.,.,.,.,-2.5
CCOC(=O)n1c(=O)n(Cc2ccccc2)c2ccccc21,/,/,/,/,/,.
COC(=O)c1cccc(S(=O)(=O)N2CCN(c3nc4ccccc4s3)CC2)c1,.,.,.,.,-2.8,.
Cn1c(-c2sccc2OCc2ccccc2)n[nH]c1=S,/,/,/,/,/,-10
CCCOc1ccc2oc(=O)c3c(c2c1)CCCN3C(=O)CN1CCN(C(=O)c2ccco2)CC1,.,.,.,.,.,/
COc1ccc(C(=O)Nc2cccc(OC)c2)cc1,.,.,.,.,-3.7,.
CCOC(=O)c1oc2ccccc2c1NC(=O)c1cccc(OC)c1,.,.,.,.,.,.
CCOn1c(=O)c(-c2cccs2)[n+]([O-])c2ccccc21,/,/,/,/,/,.
SMILES,FXIIa mix inh,M1 antag,M1 ag,FXIa mix inh,D1 mod,hDAT+cocaine
CN(CC(=O)NC1CCCCCCC1)S(=O)(=O)c1cccc2cccnc12,.,.,.,.,/,.
O=S1(=O)CC(O)C(NCc2cccnc2)C1 (stereo not given),.,.,.,.,.,.
O=P(CCN1CCCCC1)(c1ccccc1)c1ccccc1,/,/,/,/,/,.
CCOc1ccc(CSC(CC(=O)O)C(=O)O)cc1 (stereo not given),.,.,.,.,.,.
Cc1ccc(C(=O)Nc2nc3ccccc3s2)s1,.,.,.,.,-5.8,/
COc1ccc(N(C(=O)c2ccco2)S(=O)(=O)c2cc(OC)ccc2OC)cc1,.,1.9,.,.,-2.2,.
Cc1ccccc1CS(=O)(=O)c1nnc([C@H](Cc2ccccc2)NC(=O)OC(C)(C)C)o1,/,/,/,/,/,.
Cn1c2c(c(=O)n(C)c1=O)C(CC(=O)Nc1ccccc1)C(=O)N2 (stereo not given),.,.,.,.,.,-7.95
CCN(CC)C(=O)Nc1ccc(C(=O)OC)cc1,/,/,/,/,/,.
CCn1c(SCC(=O)c2ccc(CNC(C)=O)o2)nnc1-c1cccs1,/,2,.,/,.,.
Cn1c(N)cc(=O)n(Cc2ccccc2)c1=O,/,/,/,/,/,.
COc1ccc(-c2cc(C(F)(F)F)n3nc(C(=O)N4CCCC4)cc3n2)cc1,.,1.8,.,.,.,.
N#Cc1c(/N=C/c2cccs2)sc2c1CCCCC2,.,.,.,.,-3.58,.
Cc1cc(-c2ccccc2C(=O)NCc2ccccc2)on1,.,.,.,27,.,.
COc1ccc(C2CC(=O)c3cnc(NC(=O)c4cccc(OC)c4)nc3C2)cc1 (stereo not given),.,.,.,.,.,.
Cc1nnc(NC(=O)C2CCCN(S(=O)(=O)Cc3ccccc3)C2)s1 (stereo not given),.,.,.,.,.,.
COc1cc(C(=O)OC2CC3CCC2(C)C3(C)C)ccc1OC(C)=O (stereo not given),/,/,/,/,/,.
CC1CCCCN1CCNC(=O)C1CCN(S(=O)(=O)N2CCCCC2)CC1 (stereo not given),21,.,.,.,.,.
COc1ccc(S(=O)(=O)NCc2ccc3c(c2)OCO3)cc1C(=O)O,.,.,.,.,.,.
Cc1nc(-c2ccc(NC(=O)C3CCCCC3)cc2)cs1,/,/,/,/,/,.
Cc1cc2nc(NC3=NCN(CCN4CCOCC4)CN3)nc(C)c2cc1C,.,-5.7,.,.,.,/
COc1ccc(N2C(=O)CSC2c2ccc3c(c2)OCO3)cc1 (stereo not given),.,.,.,.,.,.
CCn1c(=O)n(CC)c2cc(S(=O)(=O)Nc3c(C)cccc3C)ccc21,/,/,/,/,/,.
COc1ccccc1NC(=O)CN(Cc1ccccc1)S(C)(=O)=O,/,/,/,/,/,.
N#C/C(=C\c1ccc[nH]1)C(=O)NC1CC1,/,/,/,/,/,.
Cc1cccc(/C=N/NC(=O)C(C)Nc2cccc3ccccc23)n1 (stereo not given),/,/,/,/,/,2.5
O=c1c2ccccc2nnn1CSc1nnc2sc3ccccc3n12,.,.,.,.,-7.8,/
COc1ccc(OC)c(C2/C(=C(\O)c3c(C)nc4ccccn34)C(=O)C(=O)N2CCCN(C)C)c1 (stereo not given),.,2.4,.,.,.,/
COc1ccc(-c2cc(C(F)F)n3ncc(C(=O)N4CCN(C)CC4)c3n2)cc1,/,/,/,/,/,.
COc1ccc(C2NC(=S)N3C(c4ccc(OC)cc4)NC(=S)N23)cc1 (stereo not given),/,/,/,/,/,.
